Among the data in PubChem BioAssay (Tox21) are Potency and outcome values, retold here.

Inconclusive results are not listed. Where a call stands in place of a potency, no number is given. Activity calls are given as the source filed them. Calls come from the whole dose curve; as a rule, active = well fitted curve in the direction sought with a large enough effect in the repeat runs; inconclusive = weak or mixed curves; inactive = no such curve, though single readings can be large; an effect the other way counts as inactive or inconclusive. Residues, ends and D or L forms follow the SMILES beside them.
Note: nearly all actives have a fitted effect of over 50% in size.

The nature of the first assay: qHTS RealTime-Glo MT Cell Viability Assay in HEK293 cells - 32 hour (AID 1224868). Note: top concentration of the series differs between compounds. Particulars: RealTime-Glo luminescence; series mostly up to 76.8 µM. Put shortly:
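Assay medium contained NanoLuc luciferase plus cell-permeant prosubstrate, added with HEK293 cells at 600 cells/well. After 5 h at 37 C/5% CO2 compounds were added; plates stayed at 37 C for 40 h with serial luminescence reads.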
(In general: qHTS replaces the single test concentration by a dilution series.)
Turning to `C[C@]12C=CC(=O)C=C1CC[C@@H]1[C@@H]2[C@@H](O)C[C@@]2(C)[C@H]1CC[C@]2(O)C(=O)CO`, the Potency entry was “inactive”.

For `CC(=O)NS(=O)(=O)c1ccc(N)cc1`, the Potency result was “inactive”.

In the case of `Nc1ccc(C(=O)O)cc1`, the Potency result was “inactive”.

With `O=c1cc[nH]c(=S)[nH]1`, the Potency entry is “inactive”.

`C/C=C/c1ccc(OC)cc1`: the Potency entry is “inactive”.

Regarding `CCCCC1C(=O)N(c2ccccc2)N(c2ccccc2)C1=O`, the Potency result is “inactive”.

Turning to `Cc1ccc(C)c(OCCCC(C)(C)C(=O)O)c1`, the Potency entry is “inactive”.

Take `O=C(O)CCC(=O)O`: the Potency entry is “inactive”.

Regarding `CC(=O)Nc1nnc(S(N)(=O)=O)s1`, the Potency entry was “inactive”.

As for `COC(=O)[C@H](Cc1ccccc1)NC(=O)[C@@H](N)CC(=O)O` (H-Asp-Phe-OMe), the Potency result was “inactive”.

Take `CCCC(CCC)C(=O)O`: the Potency entry is “inactive”.

Take `COc1ccc2[nH]cc(CCNC(C)=O)c2c1`: the Potency entry is “inactive”.

Turning to `CC(=O)OCC(COC(C)=O)OC(C)=O`, the Potency result is “inactive”.

Regarding `Cn1c(=O)c2[nH]cnc2n(C)c1=O`, the Potency entry is “inactive”.

As for `Nc1ccc(S(=O)(=O)c2ccc(N)cc2)cc1`, the Potency result was “inactive”.

With `OC(Cn1cncn1)(Cn1cncn1)c1ccc(F)cc1F`, the Potency entry was “inactive”.

Turning to `C1N2CN3CN1CN(C2)C3`, the Potency entry is “inactive”.

For `CCCN(CCC)S(=O)(=O)c1ccc(C(=O)O)cc1`, the Potency entry is “inactive”.

On to `NNC(=O)c1ccncc1`, for which the Potency entry is “inactive”.

In the case of `Cn1cc[nH]c1=S`, the Potency result was “inactive”.

As for `O=C1CN(/N=C/c2ccc([N+](=O)[O-])o2)C(=O)N1`, the Potency entry was “inactive”.

On to `CCCCOC(=O)CC(CC(=O)OCCCC)(OC(C)=O)C(=O)OCCCC`, for which the Potency entry was “inactive”.

As for `CCCCC(CC)COC(=O)/C=C/c1ccc(OC)cc1` (stereo not drawn), the Potency entry is “inactive”.

As for `CC(C)(Oc1ccc(C2CC2(Cl)Cl)cc1)C(=O)O` (stereo not drawn), the Potency result is “inactive”.

Regarding `OCCc1ccccc1`, the Potency entry is “inactive”.

With `NC(N)=NC(=O)c1nc(Cl)c(N)nc1N`, the Potency entry is “inactive”.

Regarding `NC(=O)c1ccccc1O`, the Potency result was “inactive”.

Turning to `CC1(C)[C@@H]2CC[C@@]1(C)C(=O)C2`, the Potency entry was “inactive”.

Take `Cc1cc(=O)n(-c2ccccc2)n1C`: the Potency entry is “inactive”.

`CCOc1ccc(NC(=O)CC(C)O)cc1` (stereo not drawn): the Potency result was “inactive”.

As for `NC(=O)c1cnccn1`, the Potency entry is “inactive”.

For the molecule `O=c1ccc2ccccc2o1`, the Potency result is “inactive”.

For `Cc1noc(NS(=O)(=O)c2ccc(N)cc2)c1C`, the Potency result was “inactive”.

Consider `Cc1cc(=O)[nH]c(=S)[nH]1`, for which the Potency entry is “inactive”.

With `Cc1ccccc1C(OCCN(C)C)c1ccccc1` (stereo not drawn), the Potency result is “inactive”.

`O=S(=O)(O)c1ccc2cc(O)ccc2c1`: the Potency result is “inactive”.

A further assay is described as follows: A CellTox Green Cytotoxicity Assay to monitor cytotoxicity in HEK293 cells - 0 hour (AID 1224869). To be noted: CellTox Green fluorescence; series mostly up to 76.8 µM. In short, it runs like this:
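HEK293 cells premixed with CellTox Green dye were seeded at 600 cells/well and left 5 h at 37 C/5% CO2 before pin transfer of 23 nL compound in DMSO. Fluorescence from dye bound to dead-cell DNA was read during 40 h treatment.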
For `C[C@]12C=CC(=O)C=C1CC[C@@H]1[C@@H]2[C@@H](O)C[C@@]2(C)[C@H]1CC[C@]2(O)C(=O)CO`, the molecule was classed as inactive.

Regarding `CC(=O)NS(=O)(=O)c1ccc(N)cc1`, the result was inactive.

On to `Nc1ccc(C(=O)O)cc1`, for which the result was inactive.

Take `O=c1cc[nH]c(=S)[nH]1`: the molecule was classed as inactive.

On to `C/C=C/c1ccc(OC)cc1`, for which the call was inactive.

With `CCCCC1C(=O)N(c2ccccc2)N(c2ccccc2)C1=O`, the molecule was called inactive.

As to `Cc1ccc(C)c(OCCCC(C)(C)C(=O)O)c1`, the call was inactive.

With `O=C(O)CCC(=O)O`, the outcome was inactive.

Regarding `CC(=O)Nc1nnc(S(N)(=O)=O)s1`, the molecule was called inactive.

For the molecule `COC(=O)[C@H](Cc1ccccc1)NC(=O)[C@@H](N)CC(=O)O` (H-Asp-Phe-OMe), the call was inactive.

With `CCCC(CCC)C(=O)O`, the call was inactive.

In the case of `COc1ccc2[nH]cc(CCNC(C)=O)c2c1`, the molecule was classed as inactive.

With `CC(=O)OCC(COC(C)=O)OC(C)=O`, the molecule was called inactive.

Take `Cn1c(=O)c2[nH]cnc2n(C)c1=O`: the call was inactive.

Take `Nc1ccc(S(=O)(=O)c2ccc(N)cc2)cc1`: the molecule was classed as inactive.

`OC(Cn1cncn1)(Cn1cncn1)c1ccc(F)cc1F`: the outcome was inactive.

As for `C1N2CN3CN1CN(C2)C3`, the outcome was inactive.

Turning to `CCCN(CCC)S(=O)(=O)c1ccc(C(=O)O)cc1`, the outcome was inactive.

Take `NNC(=O)c1ccncc1`: the call was inactive.

Turning to `Cn1cc[nH]c1=S`, the result was inactive.

As for `O=C1CN(/N=C/c2ccc([N+](=O)[O-])o2)C(=O)N1`, the result was inactive.

Consider `CCCCOC(=O)CC(CC(=O)OCCCC)(OC(C)=O)C(=O)OCCCC`, for which the call was inactive.

For `CCCCC(CC)COC(=O)/C=C/c1ccc(OC)cc1` (stereo not drawn), the call was inactive.

`CC(C)(Oc1ccc(C2CC2(Cl)Cl)cc1)C(=O)O` (stereo not drawn): the molecule was called inactive.

Consider `OCCc1ccccc1`, for which the molecule was classed as inactive.

Take `NC(N)=NC(=O)c1nc(Cl)c(N)nc1N`: the result was inactive.

With `NC(=O)c1ccccc1O`, the molecule was classed as inactive.

Consider `CC1(C)[C@@H]2CC[C@@]1(C)C(=O)C2`, for which the molecule was called inactive.

With `Cc1cc(=O)n(-c2ccccc2)n1C`, the result was inactive.

Turning to `CCOc1ccc(NC(=O)CC(C)O)cc1` (stereo not drawn), the molecule was called inactive.

`NC(=O)c1cnccn1`: the molecule was called inactive.

`O=c1ccc2ccccc2o1`: the molecule was called inactive.

For `Cc1noc(NS(=O)(=O)c2ccc(N)cc2)c1C`, the call was inactive.

Take `Cc1cc(=O)[nH]c(=S)[nH]1`: the molecule was classed as inactive.

In the case of `Cc1ccccc1C(OCCN(C)C)c1ccccc1` (stereo not drawn), the molecule was called inactive.

Take `O=S(=O)(O)c1ccc2cc(O)ccc2c1`: the result was inactive.

A further assay in a line: qHTS RealTime-Glo MT Cell Viability Assay in HepG2 cells - 40 hour (AID 1224870). To be noted: RealTime-Glo luminescence; series mostly up to 76.8 µM. In short, it runs like this: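 Real-time viability: cells seeded at 600 per well together with NanoLuc and cell-permeant prosubstrate, compounds added after 5 h incubation. Luminescence tracked at 0, 8, 16, 24, 32 and 40 h of exposure.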
Take `C[C@]12C=CC(=O)C=C1CC[C@@H]1[C@@H]2[C@@H](O)C[C@@]2(C)[C@H]1CC[C@]2(O)C(=O)CO`: the Potency entry was “inactive”.

Consider `CC(=O)NS(=O)(=O)c1ccc(N)cc1`, for which the Potency entry was “inactive”.

For the molecule `Nc1ccc(C(=O)O)cc1`, the Potency result was “inactive”.

On to `O=c1cc[nH]c(=S)[nH]1`, for which the Potency result is “inactive”.

With `C/C=C/c1ccc(OC)cc1`, the Potency result was “inactive”.

Regarding `CCCCC1C(=O)N(c2ccccc2)N(c2ccccc2)C1=O`, the Potency entry was “inactive”.

Take `Cc1ccc(C)c(OCCCC(C)(C)C(=O)O)c1`: the Potency entry was “inactive”.

In the case of `O=C(O)CCC(=O)O`, the Potency result is “inactive”.

With `CC(=O)Nc1nnc(S(N)(=O)=O)s1`, the Potency result is “inactive”.

As to `COC(=O)[C@H](Cc1ccccc1)NC(=O)[C@@H](N)CC(=O)O` (H-Asp-Phe-OMe), the Potency result is “inactive”.

As to `CCCC(CCC)C(=O)O`, the Potency entry is “inactive”.

On to `COc1ccc2[nH]cc(CCNC(C)=O)c2c1`, for which the Potency entry was “inactive”.

For `CC(=O)OCC(COC(C)=O)OC(C)=O`, the Potency result was “inactive”.

As to `Cn1c(=O)c2[nH]cnc2n(C)c1=O`, the Potency result was “inactive”.

Turning to `Nc1ccc(S(=O)(=O)c2ccc(N)cc2)cc1`, the Potency entry is “inactive”.

Regarding `OC(Cn1cncn1)(Cn1cncn1)c1ccc(F)cc1F`, the Potency result is “inactive”.

`C1N2CN3CN1CN(C2)C3`: the Potency result is “inactive”.

Consider `CCCN(CCC)S(=O)(=O)c1ccc(C(=O)O)cc1`, for which the Potency result was “inactive”.

Take `NNC(=O)c1ccncc1`: the Potency entry was “inactive”.

In the case of `Cn1cc[nH]c1=S`, the Potency entry is “inactive”.

With `O=C1CN(/N=C/c2ccc([N+](=O)[O-])o2)C(=O)N1`, the Potency result is “inactive”.

For the molecule `CCCCOC(=O)CC(CC(=O)OCCCC)(OC(C)=O)C(=O)OCCCC`, the Potency entry was “inactive”.

As for `CCCCC(CC)COC(=O)/C=C/c1ccc(OC)cc1` (stereo not drawn), the Potency entry was “inactive”.

For `CC(C)(Oc1ccc(C2CC2(Cl)Cl)cc1)C(=O)O` (stereo not drawn), the Potency result is “inactive”.

Take `OCCc1ccccc1`: the Potency entry is “inactive”.

As for `NC(N)=NC(=O)c1nc(Cl)c(N)nc1N`, the Potency entry was “inactive”.

Consider `NC(=O)c1ccccc1O`, for which the Potency entry was “inactive”.

Turning to `CC1(C)[C@@H]2CC[C@@]1(C)C(=O)C2`, the Potency entry was “inactive”.

In the case of `Cc1cc(=O)n(-c2ccccc2)n1C`, the Potency entry was “inactive”.

Take `CCOc1ccc(NC(=O)CC(C)O)cc1` (stereo not drawn): the Potency entry is “inactive”.

`NC(=O)c1cnccn1`: the Potency result was “inactive”.

`O=c1ccc2ccccc2o1`: the Potency result was “inactive”.

Take `Cc1noc(NS(=O)(=O)c2ccc(N)cc2)c1C`: the Potency result was “inactive”.

Take `Cc1cc(=O)[nH]c(=S)[nH]1`: the Potency result was “inactive”.

With `Cc1ccccc1C(OCCN(C)C)c1ccccc1` (stereo not drawn), the Potency entry was “inactive”.

In the case of `O=S(=O)(O)c1ccc2cc(O)ccc2c1`, the Potency entry is “inactive”.
